Data from PubChem BioAssay AID1159580 (chemical genetic matrix, 2015).
Screen size: about 5,500 compounds; about 2,000 (36%) were called active. Another 18% or so got no clear call; they are omitted. Cut-off read from the data, not from the text of the source: active = normalized growth mostly below about 0.91 (no sharp cut-off); inconclusive = no clear call, values can overlap the other calls; inactive = mostly above about 0.92. Some of the results follow.

Experiment: chemical genetic growth profiling, strain panel (AID 1159580);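 note: tested at 20 µM; growth read once vehicle control cultures reached saturation at 30 °C; 1 = growth at the plate median or of vehicle wells; lower values mean less growth of the strain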
Settings: S. cerevisiae deletion strains, growth OD

Measured: normalized growth

CC1CC2C3CC(F)C4=CC(=O)C=CC4(C)C3(F)C(O)CC2(C)C1(O)C(=O)CO (centres undefined)
inactive: locus YAL013W, strain DEP1, stronger effect = lower value 1.03 | locus YAL021C, strain ccr4, stronger effect = lower value 0.997 | locus YAL026C, strain drs2, stronger effect = lower value 1 | locus YAL030W, strain snc1, stronger effect = lower value 1 | locus YBL061C, strain skt5, stronger effect = lower value 0.996 | locus YBR009C, strain hhf1, stronger effect = lower value 0.997 | locus YBR021W, strain FUR4, stronger effect = lower value 1.03 | locus YBR023C, strain chs3, stronger effect = lower value 0.988 | locus YBR171W, strain sec66, stronger effect = lower value 0.997 | locus YBR229C, strain ROT2, stronger effect = lower value 1.01 | locus YBR231C, strain swc5, stronger effect = lower value 0.992 | locus YBR279W, strain paf1, stronger effect = lower value 0.989 | locus YCL011C, strain gbp2, stronger effect = lower value 0.992 | locus YCL016C, strain dcc1, stronger effect = lower value 0.98 | locus YCL029C, strain bik1, stronger effect = lower value 1.03 | locus YCL061C, strain MRC1, stronger effect = lower value 0.999 | locus YCL069W, strain vba3, stronger effect = lower value 1.01 | locus YCR088W, strain abp1, stronger effect = lower value 1 | locus YDL005C, strain med2, stronger effect = lower value 0.993 | locus YDL035C, strain GPR1, stronger effect = lower value 1.05 | locus YDL040C, strain nat1, stronger effect = lower value 0.997 | locus YDL074C, strain BRE1, stronger effect = lower value 1.09 | locus YDL101C, strain DUN1, stronger effect = lower value 1.02 | locus YDL134C, strain PPH21, stronger effect = lower value 1.01 | locus YDL185W, strain tfp1, stronger effect = lower value 1.03 | locus YDL192W, strain arf1, stronger effect = lower value 1.03 | locus YDR001C, strain nth1, stronger effect = lower value 1.01 | locus YDR069C, strain doa4, stronger effect = lower value 1.01 | locus YDR101C, strain arx1, stronger effect = lower value 1.02 | locus YDR137W, strain rgp1, stronger effect = lower value 0.995 | locus YDR150W, strain NUM1, stronger effect = lower value 1.03 | locus YDR159W, strain sac3, stronger effect = lower value 1.01 | locus YDR162C, strain NBP2, stronger effect = lower value 1.02 | locus YDR195W, strain ref2 0.968 | locus YDR297W, strain sur2, stronger effect = lower value 0.99 | locus YDR318W, strain mcm21, stronger effect = lower value 1.05 | locus YDR334W, strain swr1, stronger effect = lower value 0.994 | locus YDR335W, strain msn5, stronger effect = lower value 1 | locus YDR388W, stronger effect = lower value 1.01 | locus YDR392W, strain spt3, stronger effect = lower value 0.995 | locus YDR502C, strain sam2, stronger effect = lower value 1.02 | locus YEL003W, strain gim4, stronger effect = lower value 1.01 | locus YEL037C, strain rad23, stronger effect = lower value 1 | locus YEL061C, strain CIN8 (second series), stronger effect = lower value 1.01 | locus YEL061C, strain CIN8, stronger effect = lower value 1.01 | locus YER015W, strain faa2, stronger effect = lower value 1 | locus YER016W, strain bim1, stronger effect = lower value 0.995 | locus YER110C, stronger effect = lower value 1.03 | locus YER111C, strain swi4, stronger effect = lower value 1 | locus YER155C, strain BEM2 (second series), stronger effect = lower value 1.03 | locus YER155C, strain BEM2, stronger effect = lower value 0.999 | locus YER167W, strain BCK2, stronger effect = lower value 1.05 | locus YFR010W, strain ubp6, stronger effect = lower value 1.01 | locus YGL078C, strain dbp3, stronger effect = lower value 1.02 | locus YGL086W, strain mad1, stronger effect = lower value 1.04 | locus YGL167C, strain pmr1, stronger effect = lower value 0.991 | locus YGL173C, strain kem1, stronger effect = lower value 1.01 | locus YGL227W, strain vid30, stronger effect = lower value 0.998 | locus YGL240W, strain doc1, stronger effect = lower value 1 | locus YGL248W, strain PDE1, stronger effect = lower value 1.01 | locus YGL253W, strain hxk2, stronger effect = lower value 0.983 | locus YGR078C, strain PAC10, stronger effect = lower value 1.04 | locus YGR135W, strain pre9, stronger effect = lower value 1.03 | locus YGR229C, strain SMI1, stronger effect = lower value 1.02 | locus YGR252W, strain gcn5, stronger effect = lower value 1.06 | locus YHR013C, strain ard1, stronger effect = lower value 0.985 | locus YHR027C, strain rpn1, stronger effect = lower value 1.01 | locus YHR030C, strain SLT2, stronger effect = lower value 1.02 | locus YHR079C, strain IRE1 (second series), stronger effect = lower value 1.02 | locus YHR094C, strain hxt1, stronger effect = lower value 1.02 | locus YHR129C, strain ARP1, stronger effect = lower value 1.01 | locus YHR142W, strain chs7, stronger effect = lower value 0.995 | locus YHR200W, strain rpn10, stronger effect = lower value 1.03 | locus YIL066C, strain RNR3, stronger effect = lower value 1.04 | locus YIL073C, strain SPO22, stronger effect = lower value 1.1 | locus YIL125W, strain kgd1, stronger effect = lower value 1.02 | locus YIR030C, strain dcg1, stronger effect = lower value 1.02 | locus YJL092W, strain hpr5, stronger effect = lower value 1 | locus YJL095W, strain BCK1 (second series), stronger effect = lower value 0.997 | locus YJL095W, strain BCK1, stronger effect = lower value 1.02 | locus YJL115W, strain asf1, stronger effect = lower value 1.01 | locus YJL129C, strain trk1, stronger effect = lower value 0.997 | locus YJL134W, strain LCB3, stronger effect = lower value 1.02 | locus YJL154C, strain vps35, stronger effect = lower value 1.01 | locus YJL164C, strain tpk1, stronger effect = lower value 1.01 | locus YJL166W, strain qcr8, stronger effect = lower value 0.993 | locus YJL168C, strain set2, stronger effect = lower value 1.02 | locus YJL187C, strain SWE1 (second series), stronger effect = lower value 1.02 | locus YJL187C, strain SWE1, stronger effect = lower value 0.986
